Screens as filed in PubChem.
HSP90 refold inh – HSP90 refolding inhibition in rabbit reticulocyte lysate; luciferase refolding luminescence, 3 h; inhibition, % at 5.6 µM; hit rate 0.91% among 290,000;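 active means inhibition above the screen-wide mean plus 3 SD, computed separately per campaign, cut at about 16% in these data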;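 further: 0% = DMSO wells and 100% = 60 µM geldanamycin wells; inhibitors lower the luminescence because luciferase stays unfolded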
Mdm2-MdmX inh – disrupts the human Mdm2-MdmX interaction | SaOS-2 split-luciferase Mdm2/MdmX complementation, luminescence | inhibition, % at 8 µM | hit rate 3% among 330,000 | AID 485346;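 active means inhibition of at least 50% at 8 µM in the primary screen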
Target sequence (O15151 whole entry, looked up): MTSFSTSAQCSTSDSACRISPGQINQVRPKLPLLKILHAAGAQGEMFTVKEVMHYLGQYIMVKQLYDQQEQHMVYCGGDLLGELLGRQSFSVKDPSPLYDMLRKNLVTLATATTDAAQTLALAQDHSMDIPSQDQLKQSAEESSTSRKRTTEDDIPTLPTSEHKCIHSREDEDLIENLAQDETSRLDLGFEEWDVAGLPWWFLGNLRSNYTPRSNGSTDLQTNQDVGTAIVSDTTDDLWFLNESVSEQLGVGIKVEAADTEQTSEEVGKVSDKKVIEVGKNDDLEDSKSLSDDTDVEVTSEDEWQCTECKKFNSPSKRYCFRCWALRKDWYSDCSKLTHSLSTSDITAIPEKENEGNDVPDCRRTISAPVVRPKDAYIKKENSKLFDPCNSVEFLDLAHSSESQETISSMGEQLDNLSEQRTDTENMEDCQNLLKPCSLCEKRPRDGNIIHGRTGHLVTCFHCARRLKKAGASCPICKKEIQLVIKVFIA
Target sequence (Q00987 whole entry, looked up): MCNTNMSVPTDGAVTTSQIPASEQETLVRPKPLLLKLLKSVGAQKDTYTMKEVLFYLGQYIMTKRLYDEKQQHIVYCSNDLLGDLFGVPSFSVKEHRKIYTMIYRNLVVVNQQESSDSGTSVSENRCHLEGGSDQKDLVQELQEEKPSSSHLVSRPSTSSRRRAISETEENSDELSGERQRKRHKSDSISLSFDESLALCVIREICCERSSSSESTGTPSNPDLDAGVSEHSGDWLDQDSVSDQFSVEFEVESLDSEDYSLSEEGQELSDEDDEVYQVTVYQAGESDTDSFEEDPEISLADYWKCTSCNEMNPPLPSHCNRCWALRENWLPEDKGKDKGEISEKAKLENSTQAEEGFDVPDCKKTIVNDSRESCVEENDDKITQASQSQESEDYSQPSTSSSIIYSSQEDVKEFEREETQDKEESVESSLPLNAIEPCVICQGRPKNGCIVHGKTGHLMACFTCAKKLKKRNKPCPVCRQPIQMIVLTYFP
CF NFkB inh – blocks PAF-induced NF-kB reporter in cystic fibrosis cells. inhibition, % at 5 µM. hit rate 0.86% among 360,000. KKLEB NF-kB-GFP reporter, GFP fluorescence overnight;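 active means at least 50% inhibition at 5 µM, scaled per plate between neutral and stimulator controls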;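 further: PAF is a Pseudomonas aeruginosa culture filtrate used as stimulus; plate controls were PAF-stimulated DMSO wells for no effect and unstimulated DMSO wells for full effect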
KKLEB tox – counter-screen for CF NF-kB inhibitors: cytotoxicity; KKLEB CF airway cells viability, ATPlite luminescence, overnight; hits give low values; cells stimulated with P. aeruginosa culture filtrate; activity change (cytotoxicity), % at 5 µM; hit rate 0.36% among 360,000; AID 602141;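 active means corrected activity change at or below -50% at 5 µM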
LGR2 antag – Drosophila LGR2 receptor signaling inhibition; HEK293 LGR2, CRE-luciferase, bursicon-stimulated, 4 h; hit rate 0.35% among 380,000; inhibition, % at 9.99 µM;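 active means drop in luminescence signal, shown as inhibition above about 50% in the replicate tests, limit read from the data, passing the limit was not always enough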;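 further: agonist challenge used bursicon conditioned medium at about half maximal strength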
Peg3 prom inh – inhibitors of Peg3 promoter | inhibition, % at 20 µM | AID 588405 | hit rate 1.7% among 360,000 | HeLa PEG-Prom luciferase reporter, luminescence, overnight;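 active means inhibition of at least 50% at 20 µM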
Mdm2-MdmX conf – confirmation of human Mdm2/MdmX interaction inhibitors; shares compounds with Mdm2-MdmX inh; Mdm2-MdmX binding, luminescent assay; inhibition, % at 8 µM; hit rate 55% among 10,000; in the data active means inhibition above about 40%
FLuc counter – inhibits full-length luciferase, flagging false Mdm2/MdmX hits. shares compounds with Mdm2-MdmX inh. SaOS-2 full-length luciferase counterscreen, luminescence. inhibition, % at 8 µM. hit rate 77% among 6,200;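 active means mean inhibition at 8 µM reaching about 37%, which flags the compound as non-specific, limit read from the data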;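 further: p53-null SaOS-2 cells with luciferase driven by a doxycycline-inducible promoter; compound on cells about two nights before reading with doxycycline added after day one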
Active calls of the source: *. A selection: hits, their analogues and other compounds. The true share with any hit is near 3.6%.

How did CCCCC(=O)Nc1ccc(C(=O)NNC(=O)c2ccc(C)c(Br)c2)cc1 do in these assays?
HSP90 refold inh: 2; Mdm2-MdmX inh: 65*; CF NFkB inh: -14; KKLEB tox: 19; LGR2 antag: 0; Peg3 prom inh: -8; Mdm2-MdmX conf: 31; FLuc counter: 43*

How did CN1CCN(c2cc(N3CCN(C(=O)c4ccco4)CC3)c3c4c(onc24)-c2ccccc2C3=O)CC1 do in these assays?
HSP90 refold inh: 4; Mdm2-MdmX inh: 100*; CF NFkB inh: 3; KKLEB tox: -8; Peg3 prom inh: 48; Mdm2-MdmX conf: 74*; FLuc counter: 24

How did Cc1cc(C)c2nc(N(CCCN(C)C)C(=O)c3ccc4c(c3)OCCO4)sc2c1 do in these assays?
Mdm2-MdmX inh: 66*; CF NFkB inh: 26; KKLEB tox: -17; LGR2 antag: 9; Peg3 prom inh: 98*; Mdm2-MdmX conf: 53*; FLuc counter: 76*

What do the screens show for `O=S1(=O)c2ccc(Br)cc2N2CCC[C@H]2CN1Cc1ccccc1`?
Mdm2-MdmX inh: 52*; CF NFkB inh: 38; KKLEB tox: -4; LGR2 antag: 9; Peg3 prom inh: 15; Mdm2-MdmX conf: 51*; FLuc counter: 37*

What do the screens show for `O=C(CC(F)(F)F)N1C[C@@H]2[C@H](c3ccccc31)[C@H](CO)N2C(=O)Cc1ccccc1`?
LGR2 antag: 9

How did CCN1C(=O)/C(=C\c2nc3ccccc3c(=O)n2-c2ccccc2)c2ccccc21 do in these assays?
HSP90 refold inh: 3; Mdm2-MdmX inh: 51*; CF NFkB inh: -3; KKLEB tox: 4; LGR2 antag: 30; Peg3 prom inh: 22; Mdm2-MdmX conf: 33

What do the screens show for `COc1ccc(C2CC(=O)c3cnc(NC(=O)c4ccccc4)nc3C2)c(OC)c1` (stereo not drawn)?
HSP90 refold inh: 0; Mdm2-MdmX inh: 58*; CF NFkB inh: 11; KKLEB tox: 2; Peg3 prom inh: 20; Mdm2-MdmX conf: 41*; FLuc counter: 71*

How did CC(=O)N1CCc2cc(S(=O)(=O)N3c4ccccc4CC3C)ccc21 (stereo not drawn) do in these assays?
HSP90 refold inh: 1; Mdm2-MdmX inh: 61*; CF NFkB inh: 17; KKLEB tox: -19; LGR2 antag: 2; Peg3 prom inh: 40; Mdm2-MdmX conf: 54*; FLuc counter: 58*

How did COCCN1C(=O)c2cc(C(=O)Nc3cccc(F)c3)ccc2C1Nc1cccc(F)c1 (stereo not drawn) do in these assays?
HSP90 refold inh: 4; Mdm2-MdmX inh: 5; CF NFkB inh: -6; KKLEB tox: -3; LGR2 antag: 18; Peg3 prom inh: 2

How did Oc1ccc(CNc2ccc(F)cc2)c2cccnc12 do in these assays?
HSP90 refold inh: 0; Mdm2-MdmX inh: 85*; CF NFkB inh: 41; KKLEB tox: -17; Peg3 prom inh: 27; Mdm2-MdmX conf: 80*; FLuc counter: 36

Results for CCC(=O)N1CCC2(CC1)CN(Cc1ccccc1Cl)[C@H](CO)c1c2c2ccc(OC)cc2n1C ?
LGR2 antag: 12

How did Cn1cc(/C=N/n2cnc3scc(-c4ccc(Cl)cc4)c3c2=O)c2ccccc21 do in these assays?
HSP90 refold inh: 2; Mdm2-MdmX inh: 73*; CF NFkB inh: 37; KKLEB tox: -18; Peg3 prom inh: 25; Mdm2-MdmX conf: 63*; FLuc counter: 63*

How did CCc1ccc2nc(N(CCCN(C)C)C(=O)c3ccc(S(=O)(=O)N4CCCC4)cc3)sc2c1 do in these assays?
HSP90 refold inh: -2; Mdm2-MdmX inh: 28; CF NFkB inh: -7; KKLEB tox: -12; LGR2 antag: -3; Peg3 prom inh: -55

How did C[C@@H]1CCCCO[C@H](CN(C)S(=O)(=O)c2cccs2)[C@@H](C)CN([C@H](C)CO)C(=O)c2cc(NS(=O)(=O)c3ccccc3)ccc2O1 do in these assays?
LGR2 antag: -9

Results for O=C(Nc1cc(F)ccc1F)N[C@H]1C=C[C@@H](CC(=O)N2CCc3ccccc3C2)O[C@@H]1CO ?
LGR2 antag: 5
